A selection: hits, their analogues and other compounds. The true share with any hit is near 4.7%.
D1 antagonist: Antagonist of Human D 1 Dopamine Receptor: qHTS; activity change, negative = inhibition, % at 10 µM; actives 3.2% (n = 360,000); AID 504652, 2011; D(1A) dopamine receptor (Homo sapiens), P21728; HEK293 TREx D1 cells, calcium flux, dopamine EC80; active compounds read low; in the data active = activity change below about -30%
Target sequence (P21728 whole entry, looked up): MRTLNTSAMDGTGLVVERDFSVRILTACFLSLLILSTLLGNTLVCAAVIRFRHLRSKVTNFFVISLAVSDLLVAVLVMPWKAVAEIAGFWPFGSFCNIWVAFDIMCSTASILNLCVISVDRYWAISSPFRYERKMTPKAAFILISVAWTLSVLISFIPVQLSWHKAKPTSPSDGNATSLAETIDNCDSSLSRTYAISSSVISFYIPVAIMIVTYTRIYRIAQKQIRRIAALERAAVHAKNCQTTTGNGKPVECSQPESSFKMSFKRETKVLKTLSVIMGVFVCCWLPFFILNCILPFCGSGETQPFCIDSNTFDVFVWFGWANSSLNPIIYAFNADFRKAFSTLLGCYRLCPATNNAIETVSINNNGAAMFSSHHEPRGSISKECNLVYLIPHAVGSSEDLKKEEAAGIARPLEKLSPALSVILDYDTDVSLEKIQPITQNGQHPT
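Antagonism measured as reduced calcium response to an EC80 dopamine addition following 180 s compound pre-read; cells were inducible HEK293 Trex D1 plated overnight at 30 C, read kinetically at 1 cycle/sec.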
D1 potentiator: Potentiators of Human D1 Dopamine Receptor: qHTS. AID 504651, 2011. actives 0.036% (n = 360,000). HEK293 TREx D1 cells, calcium flux, dopamine EC20 potentiation. potentiation, % at 10 µM; in the data active = potentiation above about 30%
TRHR PAM: qHTS for Small Molecule Agonists and Allosteric Enhancers of Human TRH Receptor: Primary Screen for Enhancers. AID 493056, 2011. TRHR cells, fluo-8 calcium fluorescence, EC20 TRH enhancement. Thyrotropin-releasing hormone receptor (Homo sapiens), P34981. enhancement, % at 2 µM. actives 0.66% (n = 360,000); in the data active = enhancement above about 30%
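Enhancer read-out: after compound pinning and an initial kinetic agonist-mode read, an EC20 of TRH (10 nM final) was injected and fluo-8 calcium signal (Ex 480/Em 530) followed at 1 s/cycle for 100 cycles in TRHR-expressing cells.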
TRHR agonist: qHTS for Small Molecule Agonists and Allosteric Enhancers of Human TRH Receptor: Primary Screen for Agonists; Thyrotropin-releasing hormone receptor (Homo sapiens), P34981; TRHR cells, calcium flux fluo-8, FDSS agonist mode; activation, % at 2 µM; actives 0.18% (n = 360,000)
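Read-out: compound-evoked intracellular calcium rise in TRHR cells, fluo-8 dye, kinetic FDSS fluorescence at 1 s/cycle following a 10-cycle baseline. Cells cultured overnight before dye loading (30 min–1.5 h, RT).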
D1 agonist: Allosteric Agonists of the Human D1 Dopamine Receptor: qHTS; D(1A) dopamine receptor (Homo sapiens), P21728; HEK293 T-REx D1 cells, calcium flux, agonist mode; activation, % at 2 µM; actives 1% (n = 360,000); AID 504660, 2011
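Agonism was scored from calcium flux recorded over 180 s (1 read/s) after pintool compound addition, following a 10-cycle baseline. Cells were inducible force-coupled HEK293 TREx D1, plated overnight at 30 C and loaded with no-wash calcium dye.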
Each line names hits and unclear results; the compound was inactive in the other large screens; ! = repeats disagree. Cut-off read from the data, not from the text of the source, unless noted: active = activation above about 30%; inactive = the rest.

COc1ccc(CCN(C)Cc2ccc(OCc3ccccc3)c(OC)c2)cc1OC	D1 antagonist -42, D1 agonist 87
C/C(=N\OCC(=O)OCC(=O)NC(=O)c1ccccc1)c1ccc2c(c1)OCO2	D1 antagonist -40
CC(=O)Nc1ccc(NC(=O)CC(C)n2ccc(C)n2)cc1 (stereo not given)	none
CCOc1ccccc1N1CCN(Cc2cccc(OC)c2O)CC1	D1 antagonist -32
CCOC(=O)c1c(NC(=O)c2cc(-c3cccc(OC)c3)on2)sc2c1CCCC2	none
COc1ccccc1NC(=O)c1ccc(NC(=O)CSc2ncn[nH]2)cc1	D1 antagonist -45
CCCn1ncc([C@@H]2C[C@H]3CN(Cc4cccc(Cl)c4)C(=O)[C@]34CCCN24)c1C	D1 antagonist -31.0
O=[N+]([O-])c1ccc(Oc2ccc(S(=O)(=O)N3CCOCC3)cc2)cc1	D1 antagonist -42 (no result: D1 potentiator)
COc1ccccc1CNC(=O)c1cc(S(=O)(=O)N2CCCC(C)C2)cn1C (stereo not given)	TRHR PAM 38
O=c1cc(-c2ccc(F)cc2)nc(SCc2nc(-c3ccc(Cl)cc3)no2)[nH]1	TRHR PAM 43
Cn1nc(-c2ccccc2)c(C#N)c1Sc1cccc(Cl)c1	D1 agonist 88
COc1cc(/C=C2\CC/C(=C\c3cc(OC)c(OC)c(OC)c3)C2=O)cc(OC)c1OC	none
Nc1c(C(=O)c2ccc(F)cc2)sc(Nc2ccccc2F)c1S(=O)(=O)c1ccc(Br)cc1	D1 agonist 83
COc1ccc(-n2nc(C(=O)Nc3ccc(C)cn3)c3c4ccccc4n(C)c3c2=O)cc1Cl	none
Fc1ccc(-c2nc(Nc3cccc(C(F)(F)F)c3)nc3c2COc2ccccc2-3)cc1	none
Cn1c(CCN2CCN(c3ccccn3)CC2)nc2cc(NS(=O)(=O)c3ccccc3)ccc21	D1 antagonist -32
O=C(Nc1ccc2c(c1)OCO2)c1cnn2c(C(F)(F)F)cc(-c3ccco3)nc12	none
COc1cccc(CNC(=O)c2cc3cc(C)ccc3n2C)c1	none
O=C(Cn1c(SCCOc2ccc(Cl)cc2)nc2ccccc21)N1CCCCC1	none
CCC(=O)Nc1ccc(Br)c(Cl)c1	none
CC(=O)Nc1cc(C(=O)NCc2ccc(F)cc2)ccc1S(=O)(=O)c1ccc(C)cc1	D1 antagonist -67
COC(=O)/C(N=Nc1c(C)n(C)n(-c2ccccc2)c1=O)=C(\C)O	TRHR PAM 33
CCc1ccc(NCc2cc3cc4c(cc3n(CC(=O)Nc3ccc(Cl)cc3)c2=O)OCO4)cc1	D1 agonist 176
CC1CC(C)CN(c2oc(-c3ccco3)nc2C#N)C1 (stereo not given)	D1 antagonist -46
COc1ccccc1N1CCN(C2CCCN(C(=O)CN3CCCC3=O)C2)CC1 (stereo not given)	D1 antagonist -31.7
Cn1c(=O)c(NCCO)c2c3c(cccc31)C(=O)c1ccccc1-2	D1 antagonist -41.9, TRHR agonist 268.9, D1 agonist 441.8
COc1ccc(N(CC(=O)Nc2cccc(C(C)=O)c2)S(=O)(=O)c2ccccc2)c(OC)c1	none
O=C(N/C(=C\c1ccccc1)C(=O)N1CCOCC1)c1ccco1	TRHR PAM 30.4
Cc1ccc(C(=O)NC2(C(F)(F)F)N=C(c3ccccc3)N(Cc3ccccc3)C2=O)cc1 (stereo not given)	none
O=S(=O)(c1ccc(NC(=S)NCCc2ccccc2)cc1)N1CCOCC1	none
Nc1nc(N)c2cc(Sc3ccc4ccccc4c3)ccc2n1	D1 agonist 33
COc1ccc(-c2cc(OC(=O)c3cccc(C)c3)c3c(C)oc(C)c3c(=O)c2)cc1	none

Screens deposited in PubChem by National Center for Advancing Translational Sciences (NCATS).
